From PubChem
PABP1 MLLE inh = inhibitors of PABP1 MLLE–PAM2 peptide binding, primary screen, biochemical, fluorescence polarization, FITC-PAM2, GST-MLLE; inhibition, % at 20 µM; Polyadenylate-binding protein 1 (Homo sapiens), P11940; AID 588489, 2011; actives 0.36% (n = 360,000); in the data active = inhibition above about 35%, passing the limit was not always enough;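 note: plate controls were DMSO wells with GST-MLLE for no effect and wells lacking GST-MLLE protein for full effect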
eIF4E 4G PPI = eIF4E–eIF4G protein interaction inhibitors, primary screen, biochemical, uHTS, TR-FRET, eIF4GI fragment | AID 782, 2007 | inhibition, % at 21.7 µM | actives 0.37% (n = 220,000) | Eukaryotic translation initiation factor 4E (Mus musculus) + Eukaryotic translation … | TR-FRET eIF4E-eIF4GI(517-606) binding, 2 h;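 active = inhibition above about 30%, limit read from the data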;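 note: 0% = full FRET control wells and 100% = background wells lacking eIF4GI fragment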
PABP FP inh = PABP poly(A) RNA binding inhibitors, primary screen, biochemical, fluorescence polarization, uHTS. Polyadenylate-binding protein 1 (Homo sapiens), P11940. calls only at 35 µM. actives 1% (n = 290,000);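 note: calls also rest on retests at 20 µM and on dose response follow-up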
eIF4H inh = human eIF4H binding inhibitors, primary screen, translation initiation inhibitor project, biochemical, uHTS, fluorescence polarization; Eukaryotic translation initiation factor 4H (Homo sapiens), Q15056; eIF4H fluorescence polarization binding assay; inhibition, % at 35 µM; actives 0.94% (n = 290,000);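 note: calls also rest on retests at 20 µM and on dose response follow-up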
EBV gp42 block = Epstein-Barr virus gp42 inhibitors, primary screen, biochemical, uHTS, fluorescence polarization; Glycoprotein 42 (Epstein-Barr virus (strain AG876)), Q1HVG2; Fluorescence polarization binding assay, mP read-out; inhibition, % (tested at 21.74 µM); actives 0.42% (n = 220,000); in the data active = inhibition above about 50%
Target sequence (Q1HVG2 whole entry, looked up): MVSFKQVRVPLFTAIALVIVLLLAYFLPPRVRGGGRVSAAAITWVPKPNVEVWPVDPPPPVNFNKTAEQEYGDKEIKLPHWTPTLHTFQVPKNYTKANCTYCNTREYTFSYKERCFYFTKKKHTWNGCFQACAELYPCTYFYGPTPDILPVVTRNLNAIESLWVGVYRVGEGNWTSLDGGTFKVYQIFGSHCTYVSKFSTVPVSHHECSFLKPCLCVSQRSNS
Starred values were filed as active, the others as inactive; i = inactive; ? = inconclusive; nt = no result given; + = active, no number. Rows were chosen to be rich in hits. Some 1.7% of all compounds tested hit in one or more screens of this group. Unless noted, the rule behind the calls is not given here.

SMILES	PABP1 MLLE inh	eIF4E 4G PPI	PABP FP inh	eIF4H inh	EBV gp42 block
c1cnc2ccc(C(c3nnnn3C3CCCC3)N3CCN(c4nc5ccccc5s4)CC3)cc2c1 (configuration not stated)	-7	-27	+	+	-3
CC1CCN(c2ccc(NC(=S)NC(=O)c3ccc(-c4cccc([N+](=O)[O-])c4)o3)cc2)CC1	40*	-22	i	11	-16
N#Cc1cccc(NC(=O)CSc2ccccc2)c1	24	-4	i	-5	-2
CCC1CCCCN1C(=S)NC(=O)c1cccc([N+](=O)[O-])c1 (configuration not stated)	42*	nt	i	-19	nt
COc1ccc(N=Cc2cc(Cc3ccccc3Cl)cc([N+](=O)[O-])c2O)cc1OC	-84	22	i	?	104*
COc1nc(=O)n(C2CCCO2)cc1C (configuration not stated)	-6	nt	nt	nt	nt
NC(=S)n1[nH]c(-c2ccc([N+](=O)[O-])cc2)c(N=Nc2ccccc2[N+](=O)[O-])c1=O	32	-19	i	38	36
CN(C)c1ccc(O)c2c1CC1CC3C(N(C)C)C(=O)C(C(N)=O)=C(O)[C@@]3(O)C(=O)C1=C2O (some centres not stated)	10	nt	nt	nt	nt
Cc1ccc(C)c(N2CCN(C(=O)Cc3c(C(=O)O)[nH]c4ccc(Cl)cc34)CC2)c1	5	4	+	?	-5
COc1cc(C(=S)N2CCC(C)CC2)ccc1O	40*	1	i	6	-26
CCCC(=O)Nc1cc(-c2nn(C)c(=O)c3ccccc23)ccc1N1CCOCC1	-4	-1	i	0	-18
CCOC(=O)Cc1nn(Cc2nc(-c3ccc(C#N)cc3)cs2)c(=O)c2ccccc12	-6	-1	i	-3	-11
CC(=O)Nc1ccc(C)c(NS(=O)(=O)c2cccc(C(F)(F)F)c2)c1	6	-1	i	-13	-9
C/C=C\C=C/C(=O)Nc1cccc(C2=NOC3(C2)C[C@H](C(N)=O)N(C(=O)c2ccc(OC)cc2)C3)c1 (some centres not stated)	-5	-3	i	4	-2
NC(=O)c1ccc(NC(=O)COC(=O)c2ccccc2SCC(=O)N2CCCC2)cc1	29	nt	nt	nt	nt
COC(=O)c1c(=O)n(O)c2ccc(OC)cc2[n+]1[O-]	162	1	?	?	98*
COc1cccc(OC)c1C(=O)Nc1ccc(NC(=O)c2ccco2)cc1	9	-16	i	-6	3
C/C(CC(=O)Nc1ccccn1)=N\NC(=O)C(=O)Nc1ccccc1C	0	-4	i	14	-17
Cc1ccc(NC(=O)CC2SC3=NCCN3C2=O)cc1 (configuration not stated)	44*	8	i	-2	-1
COc1ccccc1CN(C)C[C@@H]1OCc2cnnn2CCCC(=O)N([C@H](C)CO)C[C@H]1C	8	nt	nt	nt	nt
Cc1cccc(NC(=O)CSc2nnc(-c3ccco3)c(-c3ccco3)n2)c1	28	11	+	89	0
COc1ccc(C(=O)NC(=S)Nc2nc(C)c(C(=O)N(C)C)s2)cc1	45*	1	i	6	-3
CCn1c(C)nc2cc(C(N)=O)ccc21	-3	-10	+	99*	-4
NC(=O)C1CCN(c2nc(-c3ccc(Br)cc3)cs2)CC1	3	15	i	1	-5
CSc1ccccc1NC(=S)Nc1ccc(S(N)(=O)=O)cc1	36*	-5	i	4	-3
SMILES	PABP1 MLLE inh	eIF4E 4G PPI	PABP FP inh	eIF4H inh	EBV gp42 block
COc1ccc2oc(=O)c(C(=O)NCc3ccccc3)cc2c1	0	nt	i	-3	nt
CCN(CC)S(=O)(=O)c1cc(NC(=O)C(C)N2CCc3ccccc32)ccc1C (configuration not stated)	-11	1	i	+	11
COCCN1C[C@@H](CO)O[C@@H](n2cnc3c(N(C)C)ncnc32)C1	-2	nt	nt	nt	nt
Cc1cc(-c2csc(NC(=O)c3ccc(=O)[nH]c3)n2)c(C)n1Cc1ccco1	-22	46*	?	?	49
COC(=O)c1cc(N2CCN(C)CC2)nc2ccccc12	146	0	i	?	82*
CCN(CC)C(=O)C1=C(C)N(Cc2ccccc2)C(=O)C(CC(=O)NC2CCCC2)C1 (configuration not stated)	8	nt	nt	nt	nt
CCOC(=O)c1c(-c2ccccc2)csc1NC(=O)/C(C#N)=C/c1ccc(O)c(OC)c1	33	4	+	?	-66
O=C(CN1C2=NCCCN2c2ccccc21)c1ccc(Cl)cc1Cl	-11	0	i	-1	-24
CC(C)C1N(C(=O)CN2CCCCC2)CCN1S(=O)(=O)c1ccccc1 (configuration not stated)	13	0	i	1	-11
Cc1ccc(CNC(=O)CCS(=O)(=O)c2ccc(Br)cc2)cc1	-10	4	i	88	18
Cc1cccc2c(N=Nc3ccccc3)c(O)[nH]c12	-19	nt	+	95*	nt
O=C(Cc1c(F)cccc1Cl)c1ccc(O)cc1O	17	0	+	63	42
CCn1c(C)nc2cc(C(=O)N/N=C/c3ccc(O)c(O)c3O)ccc21	25	78*	?	?	24
Cc1ccccc1CN1CCC(N2CCC(C(=O)NCC3CCCO3)CC2)CC1 (configuration not stated)	-1	nt	i	13	nt
Cc1ncc([N+](=O)[O-])n1Cc1cccc2ccccc12	-2	7	i	4	66*
Cc1cc(Br)c(NC(=O)c2c(-c3c(Cl)cccc3Cl)noc2C)c(Br)c1	0	2	i	64	-9
COc1ccc(NC(=O)c2ccco2)cn1	52*	nt	?	?	nt
Cc1cc(/C=C2\SC(=S)N(Cc3ccco3)C2=O)c(C)n1-c1ccccc1	-94	-2	i	62	55*
O=C(CSc1ccccc1F)NC(=O)NCc1ccco1	-2	6	+	77*	8
Cn1ncc([N+](=O)[O-])c1C(=O)Nc1ccccc1C#N	3	nt	nt	nt	nt
C=CCC1(CC=C)CCCN1Cc1nc(COc2ccccc2)no1	-31	-5	i	59*	-9
O=c1ccc(-c2ccc(S(=O)(=O)Nc3ccccc3Cl)o2)n[nH]1	7	nt	i	-7	nt
O=C(O)c1ccc(CN2C[C@@H](CO)O[C@@H](n3cnc4c(NCc5ccc(F)cc5)ncnc43)C2)cc1	-3	nt	nt	nt	nt
